The list is not random: actives were taken first. Their share in the collection is about 5.5%.
CtBP-E1A inh = qHTS Assay for Inhibitors of the CtBP/E1A Interaction; activity change, % (test concentration not listed); CtBP / adenovirus E1A interaction (AlphaScreen); AlphaScreen GST-E1A/His-CtBP binding, 1536-well; hits give low values; 0.49% of 340,000 active; AID 651724, 2012; in the data active = activity change below about -65%; inconclusive = mostly about -30% to -63%
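In 5 uL wells, 23 nL compound meets equimolar GST-E1A and His-CtBP (5X stock 125 nM each) for 2 h, 37 °C. Beads (5X, 50 ug/mL) then 1 h, 37 °C, dark.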
RORg inh = qHTS for inhibitors of ROR gamma transcriptional activity. Potency, µM (highest dose often 53.6 µM), usual class: inhibitors. Nuclear receptor ROR-gamma (Mus musculus), P51450. Drosophila S2 Gal4-RORgamma UAS-luciferase reporter, 20 h. 5.4% of 310,000 active. AID 2551, 2010; also: nearly all actives have a fitted effect of over 60% in size
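ROR gamma transcriptional activity was tracked as Gal4-UAS luciferase output in stably transfected Drosophila Schneider cells, with compound added 1 hr before 700 uM copper sulfate induction and a 20 hr ambient-temperature incubation.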
CBFb RUNX1 block = qHTS Assay for Compounds Blocking the Interaction Between CBF-beta and RUNX1 for the Treatment of Acute Myeloid Leukemia | Potency, µM (doses to about 59.8 µM), hits mostly inhibitors | Runt-related transcription factor 1 (Homo sapiens) + Core-binding factor subunit beta … | AlphaScreen CBFb-His/RUNX1-biotin binding, biochemical | 230,000 tested, under 10 active | AID 1477, 2009
Target sequence (Q01196 whole entry, looked up): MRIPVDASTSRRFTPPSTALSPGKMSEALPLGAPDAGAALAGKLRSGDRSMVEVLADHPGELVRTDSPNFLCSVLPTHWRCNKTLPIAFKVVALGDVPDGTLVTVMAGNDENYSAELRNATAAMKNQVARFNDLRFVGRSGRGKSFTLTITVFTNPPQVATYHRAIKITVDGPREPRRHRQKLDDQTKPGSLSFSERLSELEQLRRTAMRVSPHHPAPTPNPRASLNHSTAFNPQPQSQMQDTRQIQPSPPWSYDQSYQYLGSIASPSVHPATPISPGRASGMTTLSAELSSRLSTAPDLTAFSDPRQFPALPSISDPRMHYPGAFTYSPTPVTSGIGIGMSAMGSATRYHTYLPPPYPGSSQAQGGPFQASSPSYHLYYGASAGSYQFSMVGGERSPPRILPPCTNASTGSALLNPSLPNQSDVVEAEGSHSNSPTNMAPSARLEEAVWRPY
Target sequence (Q13951 whole entry, looked up): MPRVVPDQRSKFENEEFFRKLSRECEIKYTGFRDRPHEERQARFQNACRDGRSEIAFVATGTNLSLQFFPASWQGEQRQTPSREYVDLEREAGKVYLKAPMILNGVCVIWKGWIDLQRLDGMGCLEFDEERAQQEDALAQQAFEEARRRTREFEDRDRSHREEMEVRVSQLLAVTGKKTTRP
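Bead-based AlphaScreen assay; binding partners His-tagged CBF-beta and biotinylated RUNX1 at 30 nM each. Compound exposure 15 min after a 20-min protein preincubation; bead step 90 min; all steps at room temperature.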
VP16 counter = VP16 counterscreen qHTS for inhibitors of ROR gamma transcriptional activity. Drosophila S2 Gal4-VP16 UAS-luciferase, luminescence, 20 h. Potency, µM (series often up to 53.6 µM), hits mostly inhibitors. 3.5% of 310,000 active. AID 2546, 2010;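 also: Gal4-VP16 expression switched on by copper sulfate through the metallothionein promoter; nearly all actives have a fitted effect of over 50% in size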
MBNL1 CUG block = qHTS Assay for Inhibitors of MBNL1-poly(CUG) RNA binding. TR-FRET MBNL1-His/biotin-(CUG)12 binding, 665/545 ratio. Potency, µM (doses to about 57.5 µM), most hits filed as inhibitors. 0.036% of 280,000 active. AID 2675, 2010; active = well fitted inhibition curve with a large enough effect in the signal ratio, with a control signal flat, not every such curve was filed as active; inconclusive = small, poorly fitted or top-dose-only effect, or effect the other way, or a change in a side signal; inactive = no such curve, though single readings can be large or run the other way; the % refers to the signal ratio
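His-tagged MBNL1 binding to biotinylated (CUG)12 RNA was measured by TR-FRET using terbium anti-His antibody (0.055 ng/ul final) and streptavidin-XL665 (5 nM final). Compounds were titrated 92 nM to 58 uM; 60 min at room temperature.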
Six1-Eya2 inh = qHTS Assay for Inhibitors of the Six1/Eya2 Interaction | Homeobox protein SIX1 (Homo sapiens) + Protein phosphatase EYA2 (Homo sapiens), … | AlphaScreen GST-Six1/His-Eya2 binding, biochemical; hits give low values | activity change, % (concentration not given with the values) | 0.56% of 360,000 active | AID 651725, 2012; in the data active = activity change below about -65%; inconclusive = mostly about -30% to -63%
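Homogeneous AlphaScreen proximity assay pairing GST-Six1 with His-tagged Eya2 (added as 5X mix: 250 nM and 500 nM) in 50 mM Tris pH 8.0, 300 mM NaCl, 1 mM TCEP. Glutathione donor and nickel acceptor beads; 1 h, 37 °C, dark.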
Each line names hits and unclear results; the compound was inactive in the other large screens. Unless noted, calls follow the shape of the dose curve; as a rule, active = well fitted curve in the direction sought with a large enough effect; inconclusive = small, poorly fitted or top-dose-only effect, or another doubt; inactive = no such curve, though single readings can be large; an effect the other way counts as inactive or inconclusive.

O=C(CC(=O)c1ccccc1)c1ccccc1	RORg inh 4µM, VP16 counter 7.9µM (no result: MBNL1 CUG block)
CNc1nc2ccccc2n1CC(=O)c1ccccc1	none (no result: CBFb RUNX1 block)
CC(=O)c1ccc(NC(=O)COC(=O)c2ccccc2N=Nc2ccc(N(C)C)cc2)cc1	RORg inh inconclusive, MBNL1 CUG block inconclusive, Six1-Eya2 inh -68
COC(=O)C1=C(C(=O)OC)[C@@H]2N(C)c3ccccc3[C@@]23C[C@@H](C(=O)OC)N(S(=O)(=O)c2c(C)noc2C)C3=N1	none (no result: CtBP-E1A inh, RORg inh, VP16 counter, MBNL1 CUG block, Six1-Eya2 inh)
Cc1cccc(NC(=O)c2sc3ncn(CC(=O)N4CCN(c5ccccn5)CC4)c(=O)c3c2C)c1	none (no result: CBFb RUNX1 block)
CCc1ccccc1Nc1nc2ccccc2n1CC	RORg inh 14µM, VP16 counter inconclusive
NS(=O)(=O)c1ccc(NC(=O)CN(C(=O)C(F)(F)F)C2CCCC2)cc1	none (no result: RORg inh, CBFb RUNX1 block, VP16 counter, MBNL1 CUG block)
CN(C)S(=O)(=O)c1ccc(-c2cn3ccccc3n2)cc1	VP16 counter 17.8µM
CC(C)c1cc(Cn2c3ccccc3c(=O)n2C(C)CBr)on1 (configuration not stated)	none (no result: RORg inh, CBFb RUNX1 block, VP16 counter, MBNL1 CUG block)
CN(CCCn1ccc(N)nc1=O)Cc1ccco1	none (no result: RORg inh, CBFb RUNX1 block, VP16 counter, MBNL1 CUG block)
Cc1cccc(C(=O)NNC(=O)C(=O)NC(C)(C)C)c1	RORg inh 13µM
COC(=O)c1c(NC(=S)NN2CCN(C)CC2)sc2c1CCC(C)C2 (configuration not stated)	RORg inh 2µM, VP16 counter 5µM
Cc1cc(NC(=O)c2ccc(Br)c([N+](=O)[O-])c2)no1	none
O=C(NC(=S)NCc1nc2ccccc2[nH]1)c1ccccc1F	none
CN(c1ccccc1)S(=O)(=O)c1ccc(Cl)c(C(=O)Nc2nc3ccccc3[nH]2)c1	RORg inh 4µM, VP16 counter 7.1µM
CCCCn1c(=O)c2ccccc2n2c(=S)[nH]nc12	RORg inh 10µM, VP16 counter inconclusive (no result: CBFb RUNX1 block)
N=C1/C(=C/c2cccn2CCOc2ccccc2)C(=O)N=C2SC=C(c3ccccc3)N12	none (no result: MBNL1 CUG block)
Cc1ccc(-c2n[nH]c3c2CCC3)cc1	VP16 counter inconclusive
CC(C)=CCC1=C(OCC(=O)O)C(=O)c2ccccc2C1=O	RORg inh inconclusive, VP16 counter 2.24µM, MBNL1 CUG block inconclusive (no result: CtBP-E1A inh)
Cc1[nH]c2ccccc2c1/C=N/NC(N)=S	none
CCCCOc1ccc(-c2cc(C(=O)NNC(=S)NCC)c3ccccc3n2)cc1	RORg inh 5µM, VP16 counter 2.5µM
Cc1cc2c(cc1C)N(C(=O)CSC1=NCCS1)C(C)(C)c1ssc(=S)c1-2	CtBP-E1A inh inconclusive, RORg inh 4µM, MBNL1 CUG block inconclusive, Six1-Eya2 inh inconclusive (no result: CBFb RUNX1 block)
CN(C)c1cccc(C(=O)OCC(=O)N(C)c2ccccc2)c1	none (no result: CBFb RUNX1 block)
COc1ccc(/C=N/OCC(=O)NC(c2ccccc2)c2ccccc2)cc1OC	RORg inh inconclusive, VP16 counter 1.58µM (no result: MBNL1 CUG block)
O=C(CCCN1C(=O)/C(=C\c2cccc(Br)c2)SC1=S)Nc1cccnc1	none
CCOc1ccccc1Nc1nc(N)nc(CN(C)C2CCCCC2)n1	RORg inh 11.2µM
CC(=O)c1c(C(C)=O)c(C)n(-c2cccc([N+](=O)[O-])c2)c1C	none (no result: MBNL1 CUG block)
CCn1nc(C(=O)Nc2nc3ccccc3[nH]2)c2ccccc2c1=O	CtBP-E1A inh inconclusive, RORg inh 11µM, VP16 counter inconclusive
CN(CCc1ccccc1)C(=O)c1cccc(NC(=O)Cc2cccc(NC(=O)C3CCCN(C(=O)C4CC4)C3)c2)c1 (configuration not stated)	none (no result: RORg inh, CBFb RUNX1 block, VP16 counter, MBNL1 CUG block)
C[C@H]1CN([C@@H](C)CO)C(=O)CCCn2nncc2CO[C@H]1CN(C)C(=O)c1cc(-c2ccccc2)on1	none (no result: RORg inh, CBFb RUNX1 block, VP16 counter, MBNL1 CUG block)
COc1ccc(/C=N/NC(=S)NCc2ccccc2)cc1OC	RORg inh 10µM, VP16 counter inconclusive, MBNL1 CUG block inconclusive
Cc1cccc(C(=O)Oc2ccc(/C=N/O)cc2)c1	RORg inh 5.6µM, VP16 counter 2µM
CN(C)c1ccc(N2C(=O)CC(Sc3ccccc3C(=O)O)C2=O)cc1 (configuration not stated)	RORg inh inconclusive, VP16 counter 16µM
OC(CNC1CCCc2ccccc21)COc1ccc2ccccc2c1 (configuration not stated)	none (no result: CtBP-E1A inh)
COc1ccccc1NC(=S)N(CCCN1CCOCC1)Cc1cn(C)c2ccccc12	RORg inh inconclusive
CCCOc1cccc(-c2cc(C(=O)N/N=C/c3ccccn3)c3ccccc3n2)c1	RORg inh 1µM, VP16 counter 1.26µM (no result: CBFb RUNX1 block)
COc1ccccc1C(=O)OCC(=O)NC(C)CCc1ccccc1 (configuration not stated)	none (no result: CBFb RUNX1 block)
COc1ccc(NC(=O)COC(=O)Cc2c(F)cccc2Cl)cc1	none
N#Cc1ccc(C(=O)Nc2nc3ccccc3[nH]2)cc1	RORg inh 3.5µM, VP16 counter 7.1µM (no result: CBFb RUNX1 block)
Cc1cc(C)c(NC(=O)Nc2ccc3c(c2)OCO3)c(C)c1	none (no result: CBFb RUNX1 block)
Cc1ccc(-c2n[nH]c(=S)nc2-c2ccc(C)cc2)cc1	RORg inh 5µM, VP16 counter inconclusive (no result: CtBP-E1A inh, CBFb RUNX1 block)
O=C(NC(=S)NCC1CCCO1)c1ccccc1[N+](=O)[O-] (configuration not stated)	RORg inh 10µM, MBNL1 CUG block inconclusive
Cc1sc(NC(=S)Nc2ccc(F)cc2)c(C(N)=O)c1C	RORg inh 8.9µM, VP16 counter 11µM (no result: CtBP-E1A inh)
Cc1ccc(C(=O)N2CCN(CCNC(=O)C(=O)NCc3ccc(Cl)cc3)CC2)cc1	none (no result: CBFb RUNX1 block)
Cc1ccc(C(=O)NC(=S)NCC2CCCO2)cc1Br (configuration not stated)	RORg inh 5µM, VP16 counter inconclusive
Cc1cn2c(=O)c3ccccc3nc2n2c(=O)c3ccccc3nc12	none (no result: CtBP-E1A inh, MBNL1 CUG block, Six1-Eya2 inh)
O=C(CCCN1C(=O)/C(=C/c2cccc(Br)c2)SC1=S)Nc1cccnc1	RORg inh 14µM, CBFb RUNX1 block inconclusive (no result: MBNL1 CUG block)
Cc1cc2c(cc(C(=O)NCCCN3CCOCC3)n2Cc2ccc(Cl)cc2)o1	CtBP-E1A inh inconclusive, RORg inh inconclusive, VP16 counter 10µM
COc1ccc(CNc2nc(=S)[nH]c3cc(OC)c(OC)cc23)cc1	RORg inh 16µM, VP16 counter inconclusive, MBNL1 CUG block inconclusive, Six1-Eya2 inh -82 (no result: CtBP-E1A inh, CBFb RUNX1 block)

Source: PubChem
